# Experimental data from ChEMBL document CHEMBL3988442, “University of Dundee, Small-Polar-MMV Screening Library” (2021).
# Hit rate of the full screen: of about 53,000 compounds, about 900 (1.7%) showed an effect of 50% or more. The sample holds strong results, similar compounds and a random draw of the others, so the mix is not that of the screen.
# Test system: Mycobacterium tuberculosis
# Test: Cornell - Phenotypic assay to identify agents that inhibit growth of Mycobacterium tuberculosis
# Format: functional
# Set-up: scale not given: direction of the effect not stated beside the values
# Settings: 10 mM as filed; unlikely as a test dose
row,SMILES,Percent Effect
1,Cc1ccnn1CCC(=O)N1CCCC[C@]2(C)NC(=O)CCC[C@H]12,0.426%
2,CC(C)CN1Cc2cccc(NC(=O)Cc3ccon3)c2C1,8.389%
3,Cc1ccccc1OC1CCN(CC(=O)Nc2c(C)nn(C)c2C)CC1,59.98%
4,COc1cccc(CN2CCCCCC2c2cccc(F)c2)c1O (stereo not drawn),45.8%
5,O=C(c1cnco1)N1CCC(Cc2ccc3ncccc3c2)CC1,9.774%
6,CSCc1cccc(NC(=O)N2CCC(N3CC=CC3)C2)c1 (stereo not drawn),-39.08%
7,COc1ccc(CN(C)CC(=O)Nc2ccc3[nH]c(=O)[nH]c3c2)cc1F,-12.93%
8,O=C(c1sccc1Cl)N1CCC(Cn2cc(CO)nn2)CC1,28.9%
9,OCCn1nccc1C1CCN(CCOc2ccccc2Cl)CC1,-31.74%
10,O=C(c1ccc(F)cc1F)N(CC(F)(F)F)C1CCOCC1,37.88%
11,COc1c(C2CCCN2Cc2nc(C3CC3)no2)c(C)nn1C (stereo not drawn),-19.26%
12,Cc1cc(NC(=O)Cc2ccccc2O)cnc1N1CCCCC1,28.35%
13,Cc1noc(C)c1CNC(=O)C(C)Oc1ccccc1F (stereo not drawn),-2.201%
14,CCNC(=O)c1cc2n(n1)CCCO2,-8.867%
15,Cc1ccccc1CC(=O)NCc1cnc(CC2CCN(C)CC2)cn1,48.16%
16,COCCC(=O)N1C[C@H]2CN(Cc3cccnc3)C(=O)[C@H]2C1.O=C(O)C(F)(F)F,9.901%
17,CC1CCC(NS(=O)(=O)CC(=O)NCC2CCC2)CC1 (stereo not drawn),57.41%
18,c1cncc(CNc2ccccc2-c2nn[nH]n2)c1,72.98%
19,C=C/C=c1\c(=C/C)oc2c(NCc3ccccc3)nc(CC)nc12,44.26%
20,COc1ccc2c(c1)C(=O)N(C)C1(CCN(CC3CC3)CC1)N2,-6.53%
21,CC1c2cc(F)ccc2CCN1C(=O)c1[nH]c(=O)[nH]c(=O)c1N (stereo not drawn),102.8%
22,Cl.O=C(CCn1c(C(F)(F)F)cc2cccnc21)N1CCCC1,-14.31%
23,Cc1cccc(NC2CCN(C(=O)Nc3cc(F)ccc3F)CC2)n1,0.502%

row,SMILES,Percent Effect
1,Cc1nnc(N2CC[C@H]3C[C@@H](C(=O)NC4CCCC4)O[C@H]3C2)s1.O=C(O)C(F)(F)F,-17.08%
2,CCCc1cc(=O)[nH]c(-c2cccc(CN3CCCCCC3)c2)n1,11.6%
3,COC1CCN(C(=O)c2c(Cl)c3ccccc3n2C)CC1,49.28%
4,COC(=O)Cc1cccc(NC(=O)Cc2ccon2)c1,10.84%
5,CCOC(=O)Cn1c(=O)nc2n1C(=O)N(c1ccccc1)C2,-0.8928%
6,Cc1nc(CN2CCC(N(C)Cc3nnc(C4CC4)n3C)C2)cs1 (stereo not drawn),55.81%
7,COc1cccc(OC2CN(C(=O)c3c(C)noc3C)C2)c1,10.7%
8,CC(C)(O)C1CCN(C(=O)Nc2nc(-c3ccccc3)ns2)CC1,105.1%
9,CC1CCN(C(=O)C2CC(=O)N(c3cnn(C(C)C)c3)C2)CC1 (stereo not drawn),-3.187%
10,CN(C(=O)Cn1nnnc1C(C)(C)C)c1ccccc1,-5.466%
11,CC[C@H](Nc1nc(C(C)C)nc2c1cnn2C)c1ccccc1,70.75%
12,CC(C)(C)S(=O)(=O)c1ccc(N2CCC(n3cncn3)CC2)cn1,-14.59%
13,Cc1noc(C(C)C)c1C(=O)NS(=O)(=O)c1ccc(Cl)cc1,78.7%
14,CN(C)C(=O)c1cncnc1-c1ccc(CNC(=O)C2CC2)cc1,37.26%
15,COCC(=O)NCCc1nc2cc(-c3ccc(OC)cc3)ncn2n1,48.11%
16,CCC(=O)N1CCCCC1c1nc(O)c2c(n1)CN(S(=O)(=O)CC)CC2 (stereo not drawn),9.253%
17,CCn1c(CN(C)Cc2cnc(C)s2)nc2c(F)cccc21,21.09%
18,Cc1cc(C)n(-c2nc(NCCCO)c3c4c(sc3n2)CCCC4)n1,82.78%
19,CCOc1ccc(NC(=O)c2oc(CC)cc2C)cc1CO,34.25%
20,COc1ccc(N(c2ccc(C)cc2)c2ccc(C(=O)O)s2)cc1,2.836%
21,CCC(CN1CCCC1)n1cncc1-c1cnn(-c2ccc(F)cc2)c1.Cl (stereo not drawn),20.09%
22,CCN1Cc2cc(OC)ccc2N(CC(C)(C)O)CCC1=O,-17.4%
23,CCSc1nc2ccccc2c(=O)n1OCC(=O)OC,74.42%

row,SMILES,Percent Effect
1,COc1ccc(CN2CCC3(CC2)CCN(CC2CC2)C3=O)cc1.O=C(O)C(F)(F)F,6.492%
2,CCCc1nnc2sc(CC3CN(Cc4ccccc4)CCO3)nn12 (stereo not drawn),22.38%
3,COc1ccc(C)cc1NC(=O)Nc1cnc(O)nc1O,28.36%
4,CCCn1nnnc1CN(c1ccc(N2CCOCC2)cc1)C(C)C,100.7%
5,CCC(CO)NCc1ccc(-c2ccc(Br)cc2)o1.Cl (stereo not drawn),52.02%
6,O=C(CN1CC(c2nc(C3CC3)no2)C1)N1CCOCC1.O=C(O)C(=O)O,59.8%
7,CS(=O)(=O)CCSCc1cc(F)cc2cccnc12,-6.961%
8,CNc1cc(-c2ccc(COCCN)cc2)c2cc[nH]c2n1,26.91%
9,CCn1c(N)nc2cc(C(=O)N(C)Cc3cc(C(C)(C)C)n[nH]3)cnc21,12.68%
10,CC1(C(=O)NC2CCCC2)CCCN(c2cnccn2)C1 (stereo not drawn),15.8%
11,O=C1CC(c2ccccc2)c2sc(C(=O)O)c(-c3ccccc3)c2N1 (stereo not drawn),17.04%
12,c1ccc(CN2CCC(c3nccnc3-n3ccnc3)CC2)cc1,-13.47%
13,O=C(CC(SC1CCCCC1)C(=O)O)c1ccc(Cl)cc1 (stereo not drawn),11.66%
14,CS(=O)(=O)NCCNCc1ccc(Br)s1.Cl,-4.859%
15,Cc1cc(C)nc(C2CCCN2C(=O)c2cnccn2)n1 (stereo not drawn),-1.129%
16,CC(C)n1ccc(-c2cc(C(=O)NC3CC3)c3ccccn23)n1,-20.13%
17,CCOc1cccc(COC(=O)c2ccc(Cl)cn2)n1,25.49%
18,NCc1ccccc1Sc1ccc(O)cc1.O=C(O)/C=C\C(=O)O,11.62%
19,COCC1CN(C(=O)Nc2cc(Cl)cc(Cl)c2)CCO1 (stereo not drawn),13.66%
20,Cn1ncc2c1NC(=O)CC2c1ccc(Cl)cc1Cl (stereo not drawn),59.83%
21,CCCN(CC1CC1)C(=O)Cn1ccccc1=O,23.77%
22,NC(=O)C1CCN(C(=O)NC2CCN(CC3CCCC3)C2)CC1 (stereo not drawn),21.86%
